The values that follow come from PubChem BioAssay AID687014 (The Scripps Research Institute Molecular Screening Center, 2013).

Molecules are shown by their SMILES. Several values for one entry are separate records, joined by “and”; a condition that tells them apart may be missing. Equal values may be shown once. Screen size: about 370,000 compounds; about 6,800 (1.8%) were called active.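 The calls were made as follows: active = activation above a cutoff set at the mean of all screened compounds plus 3 SD (cut at about 10% in these data); inactive = the rest.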 For the sample, actives were picked, then their nearest neighbours and some compounds at random.

For the assay, the system named is Nuclear hormone receptor DAF-12 (Heterodera glycines), GAL4 fusion. As to the kind of experiment: H. glycines DAF-12 receptor agonists, primary screen, cell-based, luminescence, HEK293, GAL4 fusion, UAS-luciferase (AID 687014).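 Also: 0% = DMSO wells and 100% = sodium butyrate wells.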 To be noted: HEK293 GAL4-hgDAF12 UAS-luciferase reporter, agonist luminescence; at 6.8 µM; stronger effect = higher value; normalized to butyrate control.
For the molecule `O=C(CCCCCn1c(=O)[nH]c2ccccc2c1=O)NCCc1c[nH]c2ccccc12`, the activation was -0.27% (inactive). `Cc1csc(SCC(=O)Nc2sccc2C#N)n1`: the activation is 17.8% (active). Then `N#Cc1c(-c2ccccc2)c(-c2ccccc2)n[nH]c1=O`, with 0.04% (inactive); and `O=C(NCc1cccs1)C1CCN(S(=O)(=O)c2ccccc2[N+](=O)[O-])CC1`, with 1.45% (inactive). With `Cc1cccc(NC(=O)Cc2ccc(Br)cc2)n1` the figure was 3% (inactive); with `Cc1ccc(N(CC(=O)Nc2cc(C)cc(C)c2)S(=O)(=O)c2cccc3nonc23)cc1`, 1% (inactive). Then `Cc1ccc(C(=O)NC(=S)Nc2ccccc2C)cc1`, with 12.1% (active); and `Cc1ccc(NC(=O)N2c3ccccc3SC2c2ccco2)c(C)c1` (stereo not drawn), with -2.03% (inactive).

For `O=C(Nc1cccc(C(=O)O)c1)/C(=C\c1ccccc1)NC(=O)c1ccc(Br)o1`, the activation is 1.1% (inactive).

Regarding `CC1CCN(C(=O)c2ncn3c2C(=O)N[C@@H](C)C3)CC1`, the activation was 0.1% (inactive). Then `CCS(=O)(=O)n1nc(-c2ccc(OC)cc2)nc1SC`, with 2.82% (inactive); and `O=C(CSc1nnc(-c2ccccn2)n1-c1ccccc1)Nc1ccc2cn[nH]c2c1`, with 6.78% (inactive); and `Cc1ccc(-c2noc(CNC(=O)c3ccoc3C)n2)cc1`, with -0.34% (inactive).

On to `CCN(CC)S(=O)(=O)c1cc(C(=O)Nc2ccccn2)ccc1C`, for which the activation was 12.3% (active). Then `CC(C)(C)OC(=O)NCc1cc(F)ccc1/C=C/S(=O)(=O)NCCc1ccccc1`, with 0.64% (inactive); and `COc1ccc(NC(=O)Nc2ccc3nsnc3c2)cc1`, with 15.7% (active); and `CC(C)(C)C(c1nc2ccccc2[nH]1)n1c(Cc2csc3ccccc23)nc2ccccc21` (stereo not drawn), with 6.72% (inactive). Consider `CC(C)c1cc(NCc2ccccn2)n2c(nc3ccccc32)c1C#N`, for which the activation is 3.15% (inactive). With `CCn1c(NC(=O)c2nn(C)cc2Br)nc2ccccc21`, the activation is -4.58% (inactive). Then `Fc1ccc(-c2ccc(CNCc3ccccn3)o2)cc1Cl`, with -0.65% (inactive); and `Cn1cc[n+](C)c1COc1ccc(C=O)cc1`, with 1% (inactive); and `Cc1ccc(C(=O)NCC(=O)OCC(=O)Nc2cccc(S(=O)(=O)N3CCCC3)c2)cc1C`, with 0.26% (inactive). In the case of `C/C(=N/NC(=O)c1ccc(Br)o1)c1ccc(C)o1`, the activation was 11.9% (active). In the case of `CCC1([N+](=O)[O-])COC(c2ccc(C)cc2)OC1` (stereo not drawn), the activation was 1.83% (inactive). With `Cc1sc(NC(=O)c2ccc3ncsc3c2)c(C(N)=O)c1C` the figure was 8.75% (inactive); with `CCOC(=O)[C@]12CCCCC/C=C\1N(Cc1ccc(OC)cc1)C(=O)[C@H]2CC(=O)NCCCN1CCCC1=O`, 3.26% (inactive); with `Cc1cc(O)cc(O)c1C(=O)Cc1cnn(-c2ccccc2)c1`, -1.43% (inactive). Then `COc1cccc(-c2nc3cc(C)ccc3o2)c1`, with 17.6% (active). Consider `CS(=O)(=O)N1CCc2nc(-c3ccccc3)sc2C1`, for which the activation was 15.3% (active). Take `CSc1ccc(Oc2cccc3c2S(=O)(=O)N([C@H](C)c2ccccc2)C[C@@H](COCc2ccccc2)O3)cc1C`: the activation was 1.48% (inactive). With `COc1cc(/C=C(\C#N)c2nc3c(s2)CC(C)CC3)ccc1O` (stereo not drawn) the figure was 13.1% (active); with `Cn1c(=NC(=O)c2cnccn2)sc2ccccc21`, 9.34% (inactive).

With `CC(C)(C)OC(=O)NCCc1ccccc1/C=C/S(=O)(=O)NCc1ccc(F)cc1`, the activation was 0.52% (inactive). For `COc1ccc(/C=C2\CC3(OC(C)=O)CCCN2C3)cc1` (stereo not drawn), the activation is -5.68% (inactive). On to `C/C(=N\NC(=O)C(N)=O)c1ccc2c(c1)OCCO2`, for which the activation is 4.44% (inactive). In the case of `Cc1ccc(C(=O)Nc2ccc(C)c(S(=O)(=O)N(C)C)c2)s1`, the activation was 17.3% (active).

On to `Nc1ncc(-c2cc3ccccc3oc2=O)s1`, for which the activation is 11.9% (active). Then `COc1cc(N/C=C2\CC(=O)NC(C)=C2C#N)cc(OC)c1OC`, with -2.99% (inactive); and `O=C(CN1CCC(NC(=O)NCc2ccccc2)CC1)Nc1ccc2c(c1)OCCO2`, with 1.23% (inactive). Consider `CC(=O)c1sc(N/N=C/c2ccc(C(C)C)cc2)nc1C`, for which the activation is 14.4% (active). Then `CCOC(=O)[C@]12CCCC=C1N(Cc1ccc(OC)cc1)C(=O)[C@@H]2CC(=O)NCc1cccs1`, with -4.41% (inactive).

`Nc1nc2c(ncn2[C@@H]2O[C@H](C(=O)N[C@@H](Cc3ccccc3)C(=O)NCc3ccccc3)[C@@H](O)[C@H]2O)c(=O)[nH]1`: the activation is -2.72% (inactive). Turning to `COc1ccc(C(NC(=O)C2CCN(CCCc3ccccc3)CC2)c2cccs2)cc1` (stereo not drawn), the activation is -0.24% (inactive). Then `CCc1ccc(CNC(=O)CCc2nc(-c3cccs3)no2)cc1`, with 1.81% (inactive); and `COc1cccc(CNC(=O)[C@H]2CCCN2C(=O)[C@H]2CCCN2C(=O)c2cc(F)cc(F)c2)c1`, with 0.08% (inactive). Turning to `COc1cccc(CNC(=O)[C@H]2CCCN2C(=O)[C@H]2CCCN2C(=O)c2ccc(F)cc2)c1`, the activation was -0.01% (inactive). Regarding `CC(=O)N1Cc2cc(C(=O)NCc3cccc(F)c3)nc(-c3cccc(C4=CCCC4)c3)c2[C@H]1CCO`, the activation was -1.83% (inactive).

On to `Cc1cccc(OCC(=O)OCC(=O)Nc2ccc(Cl)cn2)c1`, for which the activation was 0.27% (inactive). Then `CCS(=O)(=O)N1Cc2ccccc2CC1C(=O)Nc1nc2ccc(F)cc2s1` (stereo not drawn), with 10.2% (inactive); and `COc1ccc(/C=N/Nc2ccccc2C(=O)O)cc1`, with 12.8% (active); and `CC(=O)c1sc(N)nc1C`, with 1.06% (inactive) and 4.44% (inactive).

As for `Cc1ccc(NC(=O)Cc2cccc(F)c2)c(S(=O)(=O)N2CCOCC2)c1`, the activation is 1.41% (inactive). `C/C(CC(=O)NC(C)(C)C)=N\NC(=O)c1ccco1`: the activation is 12.8% (active).

In the case of `CN1CCN(S(=O)(=O)c2ccc(NC(=O)c3ccco3)cc2)CC1`, the activation is 3.6% (inactive). Then `CN[C@H]1C[C@H]2c3cc(N4CCOCC4)ccc3CCN2C[C@H]1[C@H](C)O`, with -0.47% (inactive); and `O=C(CSc1nc2ccccc2n1Cc1ccccc1Cl)N/N=C\c1c[nH]c2ccccc12`, with 0.95% (inactive). Take `CCOC(=O)c1csc(CCNC(=O)c2oc3c(Cl)cc(C)cc3c2C)n1`: the activation is 1.98% (inactive). Consider `COC(=O)C1=C(C)N(Cc2ccccc2C(F)(F)F)C(=NCc2ccc(C(F)(F)F)cc2)NC1c1ccc(F)cc1` (stereo not drawn), for which the activation is 0.87% (inactive).
